Laboratory results reported in the supplement of paper PMC10849652.
Of roughly 8,800 targets only a part is listed; those with a hit were picked by preference. About 0.5% of all pairs of compound and target were hits.

How the values were obtained:
Experiment in all cases: log2 fold change, soluble protein after heating vs DMSO (PISA); higher = thermal stabilisation; K562 lysate, 10 uM; active = over 0.2 and 3.5 SD of the protein, either way, in both replicates (recomputed)
[1] = compound: CS(=O)(=O)CCNCc1ccc(-c2ccc3ncnc(Nc4ccc(OCc5cccc(F)c5)c(Cl)c4)c3c2)o1 [lapatinib]
Method in brief: (§1)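 Following dounce homogenisation of K562 pellets in PBS pH 7.4 with 1 mM MgCl2, crude extract at 1 mg/mL protein was incubated for 30 min with 10 μM compound. Aliquots were then heated for 3 min over 48°C-58°C and pooled, NP-40 was added to 0.5% at 4°C, and soluble protein was recovered as the supernatant at 21,000xg for 90 min. Channel-sum-equalised TMTpro 16plex LC-MS/MS quantified this protein. Each value, from duplicates, is a log-two fold change in thermal stability relative to solvent controls.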

[2] = compound: CS(=O)(=O)N1CCN(Cc2cc3nc(-c4cccc5[nH]ncc45)nc(N4CCOCC4)c3s2)CC1 [pictilisib]
Method in brief: as §1

[3] = compound: C[C@@H](Oc1cc(-c2cnn(C3CCNCC3)c2)cnc1N)c1c(Cl)ccc(F)c1Cl [crizotinib]
Method in brief: as §1

[4] = compound: C[C@H](C1=CC=C(C=C1)C(=O)NC2=C3C=CNC3=NC=C2)N
Method in brief: as §1

[5] = compound: C[C@H](Nc1ncnc2nc[nH]c12)c1cc2cccc(Cl)c2c(=O)n1-c1ccccc1 [duvelisib]
Method in brief: as §1

[6] = compound: Cc1cc(Nc2cc(CN3CCOCC3)c3nc(C)c(Cc4ccc(Cl)cc4F)n3n2)n[nH]1 [gandotinib]
Method in brief: as §1

[7] = compound: Cc1cc(Nc2cc(N3CCN(C)CC3)nc(Sc3ccc(NC(=O)C4CC4)cc3)n2)n[nH]1 [tozasertib]
Method in brief: as §1

[8] = compound: Cc1ccc(-n2nc(C(C)(C)C)cc2NC(=O)Nc2ccc(OCCN3CCOCC3)c3ccccc23)cc1 [doramapimod]
Method in brief: as §1

[9] = compound: Cc1ccc(NC(=O)c2ccc(CN3CC[C@H](N(C)C)C3)c(C(F)(F)F)c2)cc1Nc1nccc(-c2cncnc2)n1 [bafetinib]
Method in brief: as §1

[10] = compound: Cc1cccc(CC(=O)N2CCc3c2ccc(-c2cn(C)c4ncnc(N)c24)c3F)n1
Method in brief: as §1

[11] = compound: Cc1cn(-c2cc(NC(=O)c3ccc(C)c(Nc4nccc(-c5cccnc5)n4)c3)cc(C(F)(F)F)c2)cn1 [nilotinib]
Method in brief: as §1

[12] = compound: Cc1nc(Nc2n[nH]c3c2CN(C(=O)N[C@H](CN(C)C)c2ccccc2)C3(C)C)c2sccc2n1
Method in brief: as §1

[13] = compound: Cc1nc(Nc2ncc(C(=O)Nc3c(C)cccc3Cl)s2)cc(N2CCN(CCO)CC2)n1 [dasatinib]
Method in brief: as §1

[14] = compound: Cc1ncc(-c2ccnc(Nc3ccc(S(C)(=O)=O)cc3)n2)n1C(C)C
Method in brief: as §1

[15] = compound: Cn1cc(-c2ccc3c(c2)CCN3C(=O)Cc2cccc(C(F)(F)F)c2)c2c(N)ncnc21
Method in brief: as §1

[16] = compound: Cn1cc(CNCC2CCN(c3ncc(C(=O)NO)cn3)CC2)c2ccccc21 [quisinostat]
Method in brief: as §1

[17] = compound: Cn1cncc1[C@@](N)(c1ccc(Cl)cc1)c1ccc2c(c1)c(-c1cccc(Cl)c1)cc(=O)n2C [tipifarnib]
Method in brief: as §1

[18] = compound: NC(=O)Nc1cc(-c2cccc(F)c2)sc1C(=O)N[C@H]1CCCNC1
Method in brief: as §1

[19] = compound: NC(=O)c1cnc(N[C@@H]2CCCC[C@@H]2N)nc1Nc1cccc(-n2nccn2)c1
Method in brief: as §1

[20] = compound: NC1(c2ccc(-c3nc4ccn5c(=O)[nH]nc5c4cc3-c3ccccc3)cc2)CCC1
Method in brief: as §1

Measured: log2 fold change

R3HCC1 (UniProt Q9Y3T6)
inactive: [1] -0.018 | [2] -0.049 | [3] 0 | [4] -0.034 | [5] 0 | [6] 0.089 | [7] 0.006 | [8] 0.044 | [9] 0.002 | [10] 0.08 | [11] -0.023 | [12] 0.012 | [13] 0.043 | [14] 0.011 | [15] -0.049 | [16] -0.014 | [17] -0.058 | [18] -0.036 | [19] 0.003 | [20] 0.038

RINT1 (UniProt Q6NUQ1)
inactive: [1] -0.069 | [2] -0.065 | [3] -0.06 | [4] -0.058 | [5] 0.046 | [6] -0.039 | [7] 0.025 | [8] 0.069 | [9] -0.058 | [10] 0.132 | [11] 0.043 | [12] 0.075 | [13] -0.115 | [14] 0.028 | [15] 0.012 | [16] -0.029 | [17] -0.044 | [18] 0.071 | [19] 0.001 | [20] -0.014

QTRT2 isoform 4 (UniProt Q9H974)
Chain of UniProt Q9H974 (Q9H974 whole entry, looked up): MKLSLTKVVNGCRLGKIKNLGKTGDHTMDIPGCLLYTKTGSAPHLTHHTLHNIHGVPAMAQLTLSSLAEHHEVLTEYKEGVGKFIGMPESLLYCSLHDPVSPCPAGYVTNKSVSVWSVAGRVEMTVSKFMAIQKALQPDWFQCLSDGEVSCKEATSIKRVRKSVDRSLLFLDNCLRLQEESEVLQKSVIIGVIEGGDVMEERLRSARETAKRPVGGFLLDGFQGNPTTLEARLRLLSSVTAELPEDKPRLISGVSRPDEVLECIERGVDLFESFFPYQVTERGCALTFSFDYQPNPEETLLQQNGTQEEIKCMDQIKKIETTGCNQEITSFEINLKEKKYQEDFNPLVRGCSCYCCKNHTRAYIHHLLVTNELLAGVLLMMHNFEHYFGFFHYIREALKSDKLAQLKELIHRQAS
active: [4] -0.297 | [10] 0.256
inactive: [1] -0.016 | [2] -0.037 | [3] -0.018 | [5] -0.008 | [6] 0.185 | [7] 0.003 | [8] -0.029 | [9] -0.089 | [11] -0.001 | [12] -0.024 | [13] 0.005 | [14] -0.024 | [15] -0.051 | [16] -0.059 | [17] 0.022 | [18] 0.022 | [19] 0.004 | [20] 0.021

RNASEH2B (UniProt Q5TBB1)
Chain of UniProt Q5TBB1 (Q5TBB1 whole entry, looked up): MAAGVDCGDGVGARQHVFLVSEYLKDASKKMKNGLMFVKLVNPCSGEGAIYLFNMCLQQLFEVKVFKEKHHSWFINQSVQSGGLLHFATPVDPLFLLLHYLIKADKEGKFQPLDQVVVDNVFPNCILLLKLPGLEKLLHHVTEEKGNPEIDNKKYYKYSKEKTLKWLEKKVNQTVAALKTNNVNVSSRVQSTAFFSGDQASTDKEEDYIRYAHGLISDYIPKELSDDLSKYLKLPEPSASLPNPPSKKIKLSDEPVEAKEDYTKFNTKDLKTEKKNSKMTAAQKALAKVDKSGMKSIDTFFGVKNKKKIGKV
inactive: [1] 0.001 | [2] 0.039 | [3] -0.049 | [4] 0.126 | [5] 0.03 | [6] -0.126 | [7] 0.055 | [8] 0.041 | [9] 0.027 | [10] -0.064 | [11] 0.024 | [12] 0.007 | [13] -0.024 | [14] -0.001 | [15] -0.011 | [16] -0.059 | [17] -0.009 | [18] 0.037 | [19] 0.004 | [20] -0.015

RAD51C (UniProt O43502)
Chain of UniProt O43502 (O43502 whole entry, looked up): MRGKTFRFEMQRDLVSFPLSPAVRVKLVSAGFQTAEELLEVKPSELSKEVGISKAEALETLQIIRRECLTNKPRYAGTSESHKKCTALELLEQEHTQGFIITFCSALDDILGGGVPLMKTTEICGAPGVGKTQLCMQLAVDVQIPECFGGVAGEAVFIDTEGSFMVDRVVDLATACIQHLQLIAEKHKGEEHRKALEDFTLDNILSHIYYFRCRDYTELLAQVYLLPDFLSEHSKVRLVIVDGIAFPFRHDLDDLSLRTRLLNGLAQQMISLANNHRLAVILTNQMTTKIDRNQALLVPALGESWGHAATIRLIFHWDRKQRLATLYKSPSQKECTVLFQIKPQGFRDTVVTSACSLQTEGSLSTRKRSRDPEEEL
inactive: [1] -0.042 | [2] -0.023 | [3] -0.074 | [4] -0.006 | [5] 0.022 | [6] 0.065 | [7] -0.089 | [8] 0.074 | [9] -0.119 | [10] -0.044 | [11] 0.013 | [12] 0.021 | [13] -0.014 | [14] 0.009 | [15] -0.019 | [16] 0.036 | [17] 0.03 | [18] 0.051 | [19] 0.042 | [20] -0.021

SEC24D isoform 2 (UniProt O94855)
Chain of UniProt O94855 (O94855 whole entry, looked up): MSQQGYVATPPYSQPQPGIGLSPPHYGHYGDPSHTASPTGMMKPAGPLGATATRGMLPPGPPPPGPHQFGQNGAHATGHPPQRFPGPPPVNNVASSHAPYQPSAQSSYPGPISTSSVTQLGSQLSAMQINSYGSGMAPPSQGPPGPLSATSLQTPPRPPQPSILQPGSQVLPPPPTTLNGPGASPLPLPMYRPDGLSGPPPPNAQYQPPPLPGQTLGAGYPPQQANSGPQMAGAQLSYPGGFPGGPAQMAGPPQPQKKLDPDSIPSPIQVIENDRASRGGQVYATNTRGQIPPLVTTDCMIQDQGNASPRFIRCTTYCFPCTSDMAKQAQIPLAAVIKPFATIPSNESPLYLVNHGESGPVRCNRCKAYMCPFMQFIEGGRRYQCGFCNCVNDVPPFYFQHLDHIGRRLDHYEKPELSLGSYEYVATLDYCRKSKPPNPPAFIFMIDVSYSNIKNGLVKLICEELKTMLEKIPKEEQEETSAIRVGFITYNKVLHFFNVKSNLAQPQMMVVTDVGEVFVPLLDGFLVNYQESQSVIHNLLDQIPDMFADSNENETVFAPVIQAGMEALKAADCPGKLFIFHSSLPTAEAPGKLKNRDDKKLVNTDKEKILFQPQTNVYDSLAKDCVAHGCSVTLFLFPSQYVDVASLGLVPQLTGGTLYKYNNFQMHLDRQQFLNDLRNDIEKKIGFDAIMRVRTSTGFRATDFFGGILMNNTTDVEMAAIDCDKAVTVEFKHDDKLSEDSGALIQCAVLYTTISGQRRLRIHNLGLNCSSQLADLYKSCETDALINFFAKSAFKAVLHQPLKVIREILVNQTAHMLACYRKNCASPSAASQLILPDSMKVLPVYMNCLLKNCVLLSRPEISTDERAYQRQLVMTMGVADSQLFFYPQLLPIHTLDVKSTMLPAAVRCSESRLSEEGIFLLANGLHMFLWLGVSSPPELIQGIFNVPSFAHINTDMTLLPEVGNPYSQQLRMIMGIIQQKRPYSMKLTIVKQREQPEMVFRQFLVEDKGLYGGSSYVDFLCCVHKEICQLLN
inactive: [1] 0.016 | [2] -0.03 | [3] 0 | [4] 0.031 | [5] 0.017 | [6] -0.02 | [7] 0.005 | [8] 0 | [9] -0.026 | [10] -0.019 | [11] -0.006 | [12] -0.016 | [13] -0.004 | [14] -0.029 | [15] 0.002 | [16] 0.01 | [17] 0.001 | [18] -0.012 | [19] -0.004 | [20] 0.006

RBM4 (UniProt Q9BWF3)
inactive: [1] -0.015 | [2] -0.01 | [3] 0.018 | [4] 0.183 | [5] -0.003 | [6] -0.097 | [7] 0.075 | [8] -0.109 | [9] -0.02 | [10] -0.069 | [11] -0.086 | [12] -0.011 | [13] 0.032 | [14] 0.029 | [15] 0.03 | [16] 0.033 | [17] -0.067 | [18] 0.034 | [19] 0.046 | [20] 0.029

RALGAPB (UniProt Q86X10)
Chain of UniProt Q86X10 (Q86X10 whole entry, looked up): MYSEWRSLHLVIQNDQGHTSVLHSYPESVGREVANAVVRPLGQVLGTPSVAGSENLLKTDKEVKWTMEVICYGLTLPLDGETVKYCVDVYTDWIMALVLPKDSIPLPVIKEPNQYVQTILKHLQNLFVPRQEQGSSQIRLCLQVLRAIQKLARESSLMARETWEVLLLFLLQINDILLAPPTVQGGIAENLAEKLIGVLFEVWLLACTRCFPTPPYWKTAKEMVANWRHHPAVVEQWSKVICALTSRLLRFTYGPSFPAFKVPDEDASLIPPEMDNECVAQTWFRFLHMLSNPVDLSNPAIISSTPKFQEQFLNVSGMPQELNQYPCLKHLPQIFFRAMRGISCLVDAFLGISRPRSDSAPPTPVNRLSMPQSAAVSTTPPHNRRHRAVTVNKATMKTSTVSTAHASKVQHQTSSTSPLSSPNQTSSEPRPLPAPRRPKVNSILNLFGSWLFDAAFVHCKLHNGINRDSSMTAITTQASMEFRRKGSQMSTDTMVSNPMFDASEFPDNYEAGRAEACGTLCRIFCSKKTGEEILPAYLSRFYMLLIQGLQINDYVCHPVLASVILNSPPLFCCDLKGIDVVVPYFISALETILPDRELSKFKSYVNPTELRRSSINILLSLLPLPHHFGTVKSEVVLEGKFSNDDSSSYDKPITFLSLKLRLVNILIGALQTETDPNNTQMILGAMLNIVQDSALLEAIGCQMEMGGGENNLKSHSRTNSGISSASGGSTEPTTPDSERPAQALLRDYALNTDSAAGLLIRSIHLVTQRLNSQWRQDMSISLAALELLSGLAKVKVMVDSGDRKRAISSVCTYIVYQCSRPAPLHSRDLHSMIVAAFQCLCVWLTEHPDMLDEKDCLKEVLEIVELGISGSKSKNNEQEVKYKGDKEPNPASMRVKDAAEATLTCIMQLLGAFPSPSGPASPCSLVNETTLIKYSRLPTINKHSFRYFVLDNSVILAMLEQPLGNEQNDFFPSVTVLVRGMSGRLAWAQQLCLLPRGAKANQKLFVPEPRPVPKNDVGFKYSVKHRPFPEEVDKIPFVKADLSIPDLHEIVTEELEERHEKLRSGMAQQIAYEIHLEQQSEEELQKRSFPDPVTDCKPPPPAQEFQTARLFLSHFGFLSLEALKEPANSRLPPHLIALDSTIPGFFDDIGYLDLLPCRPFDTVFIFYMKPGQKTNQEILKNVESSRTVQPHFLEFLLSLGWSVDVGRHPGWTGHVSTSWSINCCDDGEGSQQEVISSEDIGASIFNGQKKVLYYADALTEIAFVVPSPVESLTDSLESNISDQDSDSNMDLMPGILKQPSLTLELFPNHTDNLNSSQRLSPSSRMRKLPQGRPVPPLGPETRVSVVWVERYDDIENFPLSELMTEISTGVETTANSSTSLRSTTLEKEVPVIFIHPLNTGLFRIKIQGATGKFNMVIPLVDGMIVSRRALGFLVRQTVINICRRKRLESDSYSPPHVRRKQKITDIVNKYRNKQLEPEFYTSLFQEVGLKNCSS
inactive: [1] 0.021 | [2] -0.062 | [3] -0.088 | [4] -0.09 | [5] 0.103 | [6] -0.06 | [7] 0.062 | [8] 0.046 | [9] -0.043 | [10] 0.103 | [11] -0.022 | [12] 0.029 | [13] -0.026 | [14] 0.026 | [15] 0.015 | [16] -0.048 | [17] -0.021 | [18] 0.053 | [19] -0.019 | [20] -0.044

RIOK2 (UniProt Q9BVS4)
active: [6] 0.829 | [14] 0.537
inactive: [1] -0.032 | [2] 0.269 | [3] 0.047 | [4] -0.028 | [5] 0.016 | [7] -0.011 | [8] -0.028 | [9] 0.093 | [10] -0.012 | [11] 0.002 | [12] 0.034 | [13] 0.01 | [15] -0.023 | [16] -0.054 | [17] -0.013 | [18] 0.05 | [19] 0.198 | [20] -0.03

SEC61G (UniProt P60059)
Chain of UniProt P60059 (P60059 whole entry, looked up): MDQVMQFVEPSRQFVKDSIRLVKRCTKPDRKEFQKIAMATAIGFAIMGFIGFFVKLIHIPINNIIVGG
inactive: [1] -0.094 | [2] 0.139 | [3] 0.209 | [4] -0.331 | [5] 0.105 | [7] -0.168 | [8] 0.098 | [9] -0.192 | [10] 0.338 | [11] -0.007 | [12] -0.061 | [13] 0 | [14] 0.089 | [15] -0.033 | [16] -0.045 | [17] 0.134 | [18] -0.01 | [19] 0.023 | [20] 0.053
active: [6] 0.46

SDHC (UniProt Q99643)
Chain of UniProt Q99643 (Q99643 whole entry, looked up): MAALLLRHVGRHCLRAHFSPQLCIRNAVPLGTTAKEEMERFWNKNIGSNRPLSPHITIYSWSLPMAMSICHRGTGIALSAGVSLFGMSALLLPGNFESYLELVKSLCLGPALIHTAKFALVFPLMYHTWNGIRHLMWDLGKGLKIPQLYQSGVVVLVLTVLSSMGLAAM
inactive: [1] 0.002 | [2] 0.071 | [3] 0.032 | [4] -0.244 | [5] 0.004 | [6] 0.179 | [7] -0.067 | [8] 0.016 | [9] -0.004 | [10] 0.133 | [11] -0.009 | [12] 0.056 | [13] -0.001 | [14] -0.006 | [15] -0.015 | [16] 0 | [17] -0.068 | [18] -0.057 | [19] -0.016 | [20] 0.028

RTN4IP1 (UniProt Q8WWV3)
Chain of UniProt Q8WWV3 (Q8WWV3 whole entry, looked up): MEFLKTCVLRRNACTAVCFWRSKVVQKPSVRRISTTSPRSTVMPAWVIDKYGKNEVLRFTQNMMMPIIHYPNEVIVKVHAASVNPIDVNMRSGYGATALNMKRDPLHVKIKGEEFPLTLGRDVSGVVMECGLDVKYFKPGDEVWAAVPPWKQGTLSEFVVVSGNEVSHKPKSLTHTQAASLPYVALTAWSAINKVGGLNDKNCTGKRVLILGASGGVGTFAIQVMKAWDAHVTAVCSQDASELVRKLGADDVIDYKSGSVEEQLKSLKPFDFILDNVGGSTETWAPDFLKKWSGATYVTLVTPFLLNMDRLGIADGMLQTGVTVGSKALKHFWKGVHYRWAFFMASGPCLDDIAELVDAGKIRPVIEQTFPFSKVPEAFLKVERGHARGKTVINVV
active: [12] -0.34
inactive: [1] -0.02 | [2] 0.017 | [3] -0.021 | [4] 0.056 | [5] 0.072 | [6] -0.057 | [7] 0.009 | [8] -0.016 | [9] 0.059 | [10] -0.048 | [11] -0.056 | [13] -0.046 | [14] -0.259 | [15] 0.028 | [16] -0.033 | [17] 0.245 | [18] -0.055 | [19] -0.012 | [20] 0.148

RDH10 (UniProt Q8IZV5)
inactive: [1] 0.004 | [2] -0.035 | [3] 0.062 | [4] -0.039 | [5] 0.022 | [6] 0.055 | [7] -0.032 | [8] -0.012 | [9] 0.001 | [10] 0.043 | [11] -0.004 | [12] 0.011 | [13] 0.132 | [14] 0.026 | [15] -0.022 | [16] 0.05 | [17] 0.042 | [18] -0.002 | [19] -0.084 | [20] 0.073

RNPS1 (UniProt Q15287)
Chain of UniProt Q15287 (Q15287 whole entry, looked up): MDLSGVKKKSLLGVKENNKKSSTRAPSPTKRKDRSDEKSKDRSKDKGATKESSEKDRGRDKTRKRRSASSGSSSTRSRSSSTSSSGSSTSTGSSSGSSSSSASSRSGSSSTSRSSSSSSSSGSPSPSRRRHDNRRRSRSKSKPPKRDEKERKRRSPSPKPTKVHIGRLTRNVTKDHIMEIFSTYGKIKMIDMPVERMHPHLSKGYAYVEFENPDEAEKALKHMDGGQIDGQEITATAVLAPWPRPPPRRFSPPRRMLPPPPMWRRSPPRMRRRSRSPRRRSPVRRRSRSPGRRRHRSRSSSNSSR
inactive: [1] 0.025 | [2] 0.044 | [4] -0.02 | [5] 0.038 | [6] 0 | [7] 0.042 | [8] -0.057 | [9] -0.009 | [10] -0.001 | [11] 0.025 | [12] -0.047 | [13] 0.044 | [14] -0.035 | [15] 0.034 | [17] -0.056 | [18] 0.029 | [19] 0.018 | [20] -0.033
active: [3] 0.254 | [16] 0.239

RCC1 isoform 2 (UniProt P18754)
Chain of UniProt P18754 (P18754 whole entry, looked up): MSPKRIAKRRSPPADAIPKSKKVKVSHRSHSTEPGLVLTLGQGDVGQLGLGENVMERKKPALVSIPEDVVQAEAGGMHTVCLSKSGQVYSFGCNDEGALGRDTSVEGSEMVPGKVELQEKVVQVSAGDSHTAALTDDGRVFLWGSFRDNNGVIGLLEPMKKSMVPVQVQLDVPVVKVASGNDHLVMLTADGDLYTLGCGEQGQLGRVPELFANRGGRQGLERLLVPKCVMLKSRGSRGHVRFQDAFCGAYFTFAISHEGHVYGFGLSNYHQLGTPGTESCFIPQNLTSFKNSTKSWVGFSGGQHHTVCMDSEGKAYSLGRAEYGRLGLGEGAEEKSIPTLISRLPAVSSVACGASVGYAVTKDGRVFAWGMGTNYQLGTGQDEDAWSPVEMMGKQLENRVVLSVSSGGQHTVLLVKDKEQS
inactive: [1] -0.018 | [2] 0.009 | [3] -0.063 | [4] -0.019 | [5] 0.017 | [6] -0.066 | [7] 0.011 | [8] -0.017 | [9] -0.01 | [10] 0.034 | [11] 0.024 | [12] -0.024 | [13] -0.071 | [14] 0.021 | [15] 0.034 | [16] 0.001 | [17] -0.011 | [18] 0.027 | [19] -0.02 | [20] -0.043

RPL37A (UniProt P61513)
inactive: [1] -0.012 | [2] -0.01 | [3] -0.011 | [5] -0.088 | [6] -0.131 | [7] -0.087 | [8] -0.044 | [9] 0.02 | [10] -0.2 | [11] 0.041 | [12] 0.011 | [13] 0.095 | [14] 0.067 | [15] 0.032 | [16] 0.139 | [17] 0.008 | [18] -0.028 | [19] -0.013 | [20] -0.021
active: [4] 0.312
